In PubChem BioAssay AID652104 (National Center for Advancing Translational Sciences (NCATS), 2013):
Screen size: about 410,000 compounds; about 7,200 (1.8%) were called active. Not shown: some 7% with an inconclusive outcome. What follows is part of a selection rich in actives, with near analogues and random picks from the rest. Entries that show only a call come without a potency. Values without a mark were called inactive. The call rests on the fitted dose curve; in most records, active means well fitted activation curve with a large enough effect; inconclusive means small, poorly fitted or top-dose-only effect, or another doubt; inactive means no such curve, though single readings can be large or run the other way.

assay: qHTS of TDP-43 Inhibitors; conditions: TDP-43 expressing yeast growth rescue, BacTiter-Glo, 24 h; series mostly up to 46.1 µM; further: nearly all actives have a fitted effect of over 50% in size
How it was run: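 Galactose-induced TDP-43 yeast, OD600=0.02, compound pinned; 24 hr, 30 deg C; BacTiter-Glo luminescence for growth. Inhibitors of TDP-43 toxicity read as activators.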
Potency means the concentration at half of the fitted maximal effect.

Question: Which Potency does the source give for `CCN(CCCNC(=O)c1cc(Nc2ccc(OC)cc2)nc2ccccc12)c1cccc(C)c1` here?
Answer: inactive

Question: Which Potency does the source give for `CCOc1cccc(CC(=O)N2CCc3c([nH]c4ccccc34)C2c2ccc(OC)cc2)c1OCC` (stereo not drawn) here?
Answer: inactive

Question: Which Potency does the source give for `COc1ccccc1N1CCN(/N=C\C(Br)=C\c2ccccc2)CC1` here?
Answer: 11.2 µM (active)

Question: Which Potency does the source give for `COc1cc(C(=O)NCCc2csc3nc(-c4ccccc4C)nn23)cc(OC)c1OC` here?
Answer: inactive

Question: For `Cc1nc2nc(SCC(=O)N(Cc3ccccc3)C(C)C)nn2c(C)c1Cc1ccccc1Cl`, which Potency is on record?
Answer: inactive

Question: With `COc1ccc(CC(=O)NCCc2sc3nc(-c4ccc(OC)cc4)nn3c2C)cc1` as the compound, how does the Potency read?
Answer: inactive

Question: With `CCc1ccc(CN(Cc2ccco2)C(=O)COc2ccc(Cl)c(C)c2)cc1` as the compound, how does the Potency read?
Answer: inactive

Question: Which Potency does the source give for `CN(CCOc1ccccc1)C(=O)c1cc(-c2ccco2)nc2ccccc12` here?
Answer: 35.5 µM (active)

Question: For `CC(=O)Nc1cccc(-c2cc(NC(C)=O)c3ncc(-c4ccccc4)n3c2)c1`, which Potency is on record?
Answer: inactive

Question: For `CCc1cc2c(cc3c(=O)n(CC(=O)NCCc4ccc(OC)c(OC)c4)ncn32)s1`, which Potency is on record?
Answer: inactive

Question: With `CCCCNC(=O)c1ccc2c(c1)NC(=O)C(C(C)C)N2` (stereo not drawn) as the compound, how does the Potency read?
Answer: inactive

Question: Which Potency does the source give for `COc1cc(NS(=O)(=O)c2ccc3ccccc3c2)c2ncccc2c1` here?
Answer: 12.6 µM (active)

Question: With `CCc1ccc(NC(=O)c2sc3nc4c(cc3c2N)CN(CC)CC4)cc1` as the compound, how does the Potency read?
Answer: inactive

Question: Which Potency does the source give for `CCOc1ccc(CCNC(=O)c2csc3c2CCCCC3)cc1` here?
Answer: inactive

Question: With `CC1Cc2ccccc2N1C(=O)CSc1nnc(C2CC2)n1C` (stereo not drawn) as the compound, how does the growth rescue (activation) read?
Answer: 1.9% [at 9.22 µM]

Question: For `CCN1CCc2nc3sc(C(=O)Nc4ccccc4OC(F)(F)F)c(N)c3cc2C1`, which Potency is on record?
Answer: inactive

Question: For `NNC(=O)c1ccc(COCC(F)(F)C(F)F)cc1`, which Potency is on record?
Answer: inactive

Question: For `CCOc1ccc(-n2c(SCC(=O)NCc3ccccc3)nc3n[nH]c(C)c3c2=N)cc1`, which Potency is on record?
Answer: inactive

Question: For `Cc1cc(NC(=O)CSc2nccn2-c2ccc([N+](=O)[O-])cc2)no1`, which Potency is on record?
Answer: inactive

Question: Which Potency does the source give for `Cc1ccc(Cl)cc1N(C)C(=O)Cn1nc(Cc2cccnc2)c2ccccc2c1=O` here?
Answer: inactive

Question: With `CC(C)CNC(=O)COC(=O)c1ccccc1OCC(=O)Nc1ccc(Br)cc1` as the compound, how does the Potency read?
Answer: inactive

Question: For `CC(C)c1cccc(C(C)C)c1Nc1cn[nH]c1`, which Potency is on record?
Answer: 3.98 µM (active)

Question: Which Potency does the source give for `CC(C)C12CN3CC(C(C)C)(CN(C1)C3c1ccc(OCc3ccccc3)cc1)C2=O` (stereo not drawn) here?
Answer: inactive

Question: With `Cc1ccccc1S(=O)(=O)NC(=O)C1(C)CCN1C(=O)Cc1ccc(Cl)cc1Cl` (stereo not drawn) as the compound, how does the Potency read?
Answer: inactive

Question: For `CC1CCCN(c2nc3c(S(=O)(=O)c4ccc(C(C)C)cc4)nnn3c3ccsc23)C1` (stereo not drawn), which Potency is on record?
Answer: inactive

Question: With `CCOC(=O)Cc1csc(SCc2cc(=O)oc3cc(O)ccc23)n1` as the compound, how does the Potency read?
Answer: inactive

Question: Which Potency does the source give for `Cc1cc(C)cc(Nc2ncnc3onc(-c4ccc(F)cc4)c23)c1` here?
Answer: inactive

Question: For `CC(=O)c1cccc(Nc2ccc3cc(S(=O)(=O)N4CCC(C)CC4)ccc3n2)c1`, which Potency is on record?
Answer: inactive
